About 83,000 compounds went through this panel and 20% of them were active in at least one assay; those are over-represented in the sample as a whole.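 Results are percent growth after 48 hours of single-concentration exposure. 100 means growth as in untreated cells, lower positive values show inhibition; negative values down to -100 show cell death.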 The source made the active and inactive calls. Rule for the calls: active = growth percent below 10; inactive = the rest.
Experiments:
Experiment in all cases: NCI-60 one-dose screen, 48 h (100 = growth as untreated, 0 = no growth, -100 = all killed)
Conditions in all cases: 10 µM unless noted
DU-145 prostate = system: DU-145 prostate
K-562 leukemia = system: K-562 leukemia
MALME-3M melanoma = system: MALME-3M melanoma
MDA-MB-231 breast = system: MDA-MB-231 breast
RXF 393 renal = system: RXF 393 renal
SF-268 CNS = system: SF-268 CNS
SF-295 CNS = system: SF-295 CNS
SF-539 CNS = system: SF-539 CNS
UACC-257 melanoma = system: UACC-257 melanoma
M14 melanoma = system: M14 melanoma
HCT-15 colon = system: HCT-15 colon
HT29 colon = system: HT29 colon
SNB-75 CNS = system: SNB-75 CNS
SNB-19 CNS = system: SNB-19 CNS
U251 CNS = system: U251 CNS
PC-3 prostate = system: PC-3 prostate
SK-MEL-5 melanoma = system: SK-MEL-5 melanoma
UACC-62 melanoma = system: UACC-62 melanoma
LOX IMVI melanoma = system: LOX IMVI melanoma
SK-MEL-28 melanoma = system: SK-MEL-28 melanoma

Measured: growth

CSc1nn2c(-c3ccc4ccccc4c3)ccnc2c1C#N
inactive: DU-145 prostate 43% | K-562 leukemia 11.1% | MALME-3M melanoma 10.1% | MDA-MB-231 breast 27.3% | RXF 393 renal 19% | SF-268 CNS 45.3% | SF-539 CNS 26.3% | UACC-257 melanoma 63% | HCT-15 colon 15.4% | SNB-19 CNS 18.3% | PC-3 prostate 45.8% | SK-MEL-5 melanoma 10.1% | UACC-62 melanoma 18.8% | LOX IMVI melanoma 21.7% | SK-MEL-28 melanoma 38.9%
active: SF-295 CNS 8.45% | M14 melanoma 5.19% | HT29 colon 2.83% | SNB-75 CNS -7.71% | U251 CNS 6.98%

CC(=O)c1ccc(Nc2nccc(-c3ccc4ccccc4c3)n2)cc1
inactive: DU-145 prostate 105% | K-562 leukemia 59.6% | MALME-3M melanoma 101% | MDA-MB-231 breast 102% | RXF 393 renal 85.1% | SF-268 CNS 93.6% | SF-295 CNS 100% | SF-539 CNS 100% | UACC-257 melanoma 104% | M14 melanoma 97.6% | HCT-15 colon 85.7% | HT29 colon 91.4% | SNB-75 CNS 91.8% | SNB-19 CNS 94.9% | U251 CNS 95.5% | PC-3 prostate 91.5% | SK-MEL-5 melanoma 97.6% | UACC-62 melanoma 88% | LOX IMVI melanoma 99% | SK-MEL-28 melanoma 107%

COc1ccc(CCN2C(=O)/C(=C/c3ccc(C4Oc5ccccc5C5CC(c6ccccc6)=NN54)cc3)SC2=S)cc1 (stereo not given)
inactive: DU-145 prostate 110% | K-562 leukemia 100% | MALME-3M melanoma 102% | MDA-MB-231 breast 92.3% | RXF 393 renal 107% | SF-268 CNS 99.2% | SF-295 CNS 105% | SF-539 CNS 98.5% | UACC-257 melanoma 109% | M14 melanoma 102% | HCT-15 colon 105% | HT29 colon 105% | SNB-75 CNS 101% | SNB-19 CNS 94.2% | U251 CNS 101% | PC-3 prostate 98% | SK-MEL-5 melanoma 101% | UACC-62 melanoma 97.5% | LOX IMVI melanoma 96.6% | SK-MEL-28 melanoma 117%

O=C(/C=C/c1cccc(Cl)c1Cl)Nc1ncc(Cc2ccccc2Cl)s1
inactive: DU-145 prostate 53.3% | K-562 leukemia 13.4% | MALME-3M melanoma 62.1% | MDA-MB-231 breast 75% | RXF 393 renal 37.8% | SF-268 CNS 82.2% | SF-295 CNS 21.4% | SF-539 CNS 11.5% | UACC-257 melanoma 78.1% | M14 melanoma 12.5% | HCT-15 colon 21.1% | HT29 colon 11.9% | SNB-75 CNS 36.4% | SNB-19 CNS 47.2% | U251 CNS 50.9% | PC-3 prostate 56.5% | SK-MEL-5 melanoma 45.8% | UACC-62 melanoma 42.7% | LOX IMVI melanoma 44.7% | SK-MEL-28 melanoma 58.6%

O=C(Nc1ccccc1[N+](=O)[O-])c1ccc(Cl)c(Cl)c1
inactive: DU-145 prostate 102% | K-562 leukemia 91.9% | MALME-3M melanoma 93.5% | MDA-MB-231 breast 93.2% | RXF 393 renal 88.1% | SF-268 CNS 89.8% | SF-295 CNS 93.3% | SF-539 CNS 89.4% | UACC-257 melanoma 90.8% | M14 melanoma 101% | HCT-15 colon 91% | HT29 colon 98.7% | SNB-75 CNS 69.6% | SNB-19 CNS 101% | U251 CNS 86.1% | PC-3 prostate 80.3% | SK-MEL-5 melanoma 84.2% | UACC-62 melanoma 87.2% | LOX IMVI melanoma 85.9% | SK-MEL-28 melanoma 105%

NS(=O)(=O)c1ccc(NC(=O)/C(=C\c2ccc(Cl)cc2Cl)NC(=O)c2ccccc2)cc1
inactive: DU-145 prostate 109% | K-562 leukemia 88.2% | MALME-3M melanoma 93.2% | MDA-MB-231 breast 105% | RXF 393 renal 96% | SF-268 CNS 94.5% | SF-295 CNS 104% | SF-539 CNS 95.7% | UACC-257 melanoma 102% | M14 melanoma 102% | HCT-15 colon 110% | HT29 colon 103% | SNB-75 CNS 81.4% | SNB-19 CNS 95.6% | U251 CNS 97.1% | PC-3 prostate 89.4% | SK-MEL-5 melanoma 90.2% | UACC-62 melanoma 74.9% | LOX IMVI melanoma 96.2% | SK-MEL-28 melanoma 110%

CS(=O)(=O)c1nnc(-c2ccccc2)s1
inactive: DU-145 prostate 88% | K-562 leukemia 78.4% | MALME-3M melanoma 88.1% | MDA-MB-231 breast 101% | RXF 393 renal 110% | SF-268 CNS 94.8% | SF-295 CNS 106% | SF-539 CNS 106% | UACC-257 melanoma 91% | M14 melanoma 74% | HCT-15 colon 71.4% | HT29 colon 82.2% | SNB-75 CNS 103% | SNB-19 CNS 107% | U251 CNS 106% | PC-3 prostate 96.4% | SK-MEL-5 melanoma 99.4% | UACC-62 melanoma 82.7% | LOX IMVI melanoma 71.2% | SK-MEL-28 melanoma 97.3%

CCNc1nc(O)c(/C=C2\C=Nc3ncccc32)s1
inactive: K-562 leukemia 26.3% | MDA-MB-231 breast 10.7% | HCT-15 colon 16%
active: DU-145 prostate 9.93% | MALME-3M melanoma -6.17% | RXF 393 renal -39.3% | SF-268 CNS -5.81% | SF-295 CNS 4.95% | SF-539 CNS -64.2% | UACC-257 melanoma -15.9% | M14 melanoma 0.692% | HT29 colon 4.26% | SNB-75 CNS -71.8% | SNB-19 CNS 9.99% | U251 CNS -9.45% | PC-3 prostate 2.3% | SK-MEL-5 melanoma 9.15% | UACC-62 melanoma -16% | LOX IMVI melanoma 1.75% | SK-MEL-28 melanoma -17.2%

COc1ccc(C2=NN(C(C)=O)C(c3cn(-c4ccccc4)nc3-c3ccc(Cl)cc3)C2)cc1 (stereo not given)
inactive: DU-145 prostate 17.4% | K-562 leukemia 13.1% | MALME-3M melanoma 52% | MDA-MB-231 breast 17.2% | SF-268 CNS 27.2% | SF-295 CNS 42.4% | SF-539 CNS 15.8% | UACC-257 melanoma 66.4% | M14 melanoma 17.2% | HCT-15 colon 17.1% | SNB-19 CNS 34.2% | PC-3 prostate 34.3% | SK-MEL-5 melanoma 27.1% | UACC-62 melanoma 20% | SK-MEL-28 melanoma 56.3%
active: RXF 393 renal -10.5% | HT29 colon -6.18% | SNB-75 CNS -4.48% | U251 CNS -7.11% | LOX IMVI melanoma 0.526%

Cc1ccc(CNc2ccc3nc(CCC(C)C)[nH]c3c2)cc1
inactive: DU-145 prostate 101% | K-562 leukemia 79.2% | MALME-3M melanoma 90.9% | MDA-MB-231 breast 86% | RXF 393 renal 96% | SF-268 CNS 91.2% | SF-295 CNS 95.1% | SF-539 CNS 94.4% | UACC-257 melanoma 89.7% | M14 melanoma 96.2% | HCT-15 colon 79.5% | HT29 colon 92.4% | SNB-75 CNS 86.4% | SNB-19 CNS 89% | U251 CNS 91.8% | PC-3 prostate 77.9% | SK-MEL-5 melanoma 97.8% | UACC-62 melanoma 90.7% | LOX IMVI melanoma 94.5% | SK-MEL-28 melanoma 98%

Cc1nc2c(=O)nc3s/c(=C\c4ccco4)c(=O)n3c2nc1C
inactive: DU-145 prostate 103% | K-562 leukemia 102% | MALME-3M melanoma 82.1% | MDA-MB-231 breast 93.8% | RXF 393 renal 112% | SF-268 CNS 100% | SF-295 CNS 91.2% | SF-539 CNS 90.3% | UACC-257 melanoma 96.1% | M14 melanoma 93.7% | HCT-15 colon 106% | HT29 colon 100% | SNB-75 CNS 85.4% | SNB-19 CNS 96.8% | U251 CNS 93.5% | PC-3 prostate 97.6% | SK-MEL-5 melanoma 104% | UACC-62 melanoma 92.4% | LOX IMVI melanoma 90.2% | SK-MEL-28 melanoma 100%

Cc1c2ccncc2c(C)c2c1c1cc(CO)ccc1n2C
inactive: RXF 393 renal 11.9% | SF-268 CNS 14.4% | SF-539 CNS 17.2% | SNB-75 CNS 13.3%
active: DU-145 prostate -2.14% | K-562 leukemia 6.77% | MALME-3M melanoma -1.68% | MDA-MB-231 breast -8.51% | SF-295 CNS 3.5% | UACC-257 melanoma -39.2% | M14 melanoma -22.9% | HCT-15 colon 4.02% | HT29 colon -21.1% | SNB-19 CNS 1.5% | U251 CNS -10.8% | PC-3 prostate 4.52% | SK-MEL-5 melanoma 6.31% | UACC-62 melanoma -54.2% | LOX IMVI melanoma -21% | SK-MEL-28 melanoma 5.47%

C=C1C(=O)O[C@H]2[C@H]1CC/C(COC(=O)/C=C/C(=O)OC/C1=C/CC[C@@]3(C)O[C@H]3[C@H]3OC(=O)C(=C)[C@@H]3CC1)=C\CC[C@@]1(C)O[C@@H]21
inactive: DU-145 prostate 25.4% | SF-268 CNS 90.3% | SF-295 CNS 115% | SF-539 CNS 82.2% | UACC-257 melanoma 60.3% | M14 melanoma 27.5% | HCT-15 colon 13.1% | SNB-75 CNS 95.2% | SNB-19 CNS 90.5% | U251 CNS 76% | PC-3 prostate 61.1% | SK-MEL-5 melanoma 83.1% | UACC-62 melanoma 55.1% | SK-MEL-28 melanoma 51.8%
active: K-562 leukemia 5.18% | MALME-3M melanoma -27.3% | MDA-MB-231 breast -7.25% | RXF 393 renal -11.3% | HT29 colon 8.88% | LOX IMVI melanoma 3.81%

Cc1ccc(-c2nc(N3CCNCC3)c3oc(-c4ccc(C)cc4)nc3n2)cc1
inactive: DU-145 prostate 11.9% | MALME-3M melanoma 93.6% | RXF 393 renal 73.4% | SF-268 CNS 28.5% | SF-295 CNS 108% | SF-539 CNS 95.8% | UACC-257 melanoma 103% | SNB-75 CNS 89% | SNB-19 CNS 39.1% | SK-MEL-5 melanoma 96.5% | UACC-62 melanoma 95.4% | SK-MEL-28 melanoma 83.6%
active: K-562 leukemia -75% | MDA-MB-231 breast -72.1% | M14 melanoma -94.3% | HCT-15 colon -88% | HT29 colon -94.7% | U251 CNS -98.5% | PC-3 prostate -90.2% | LOX IMVI melanoma -79.6%

Source: PubChem BioAssay (NCI)
